# Experimental data published in PubChem BioAssay (Tox21).
# Inconclusive results are not listed. Values without a mark were called inactive. The call rests on the fitted dose curve; in most records, active means well fitted cell-killing curve with a large enough effect in the repeat runs; inconclusive means weak or mixed curves, or effect the other way; inactive means flat fitted curve, though single readings scatter.
# Experiment: qHTS assay to identify small molecule antagonists of the androgen receptor (AR) signaling pathway using the MDA cell line in the presence of 0.5 nM R1881 - cell viability counter screen (AID 1259242); further: nearly all actives have a fitted effect of over 45% in size
# Settings: MDA-kb2 viability, CellTiter-Fluor protease fluorescence, 16 h; series mostly up to 92.4 µM; viability change, negative = cytotoxic: at the top concentration
# Excerpt: U.S. Tox21 Program National Center for Advancing Translational Sciences [NCATS] NIH Chemical Genomics Center [NCGC] U.S. Environmental Protection Agency [EPA] National Institutes of Environmental Health Sciences [NIEHS] National Toxicology Program [NTP] U.S. Food and Drug Administration [FDA] Tox21 Assay Overview: Androgen receptor (AR) is an important member of the nuclear receptor family. Its signaling plays a critical role in AR-dependent prostate cancer and other androgen related diseases. Considerable attention has been given in the past decades to develop methods to study and screen for the environmental chemicals that have the potential to interfere with metabolic homeostasis, reproduction, developmental and behavioral functions. Therefore AR binding assay for screening androgen antagonists can be used to identify potential endocrine disruptors. MDA-kb2 cells (from ATCC, deposited by Wilson et al.) were used to screen for AR inhibitors against Tox21 compound libraries. These cells are human breast carcinoma cells that were stably transfected with a luciferase reporter gene under control of the MMTV promoter that contains response elements for both androgen receptor (AR) and glucocorticoid receptor (GR). The current screening for identification of AR inhibitors against Tox21 libraries used lower concentration of (0.5 nM) R1881 as a stimulator. The cytotoxicity of the Tox21 compound libraries against MDA-kb2 cell line was tested by measuring live-cell protease activity using CellTiter-Fluor assay in the same wells.
# Tox21 Assay Protocol Summary: MDA-kb2 cells (cells cultured without CO2) were dispensed at 3,000 cells/well in 4 uL of culture medium into white wall/solid-bottom 1536-well plates (Corning Life Sciences, Corning, NY) using a Multidrop Combi (ThermoFisher Scientific, Waltham, MA) dispenser. After the assay plates were incubated at a 37C and 0% CO2 for 5 hr, 23 nL of compounds dissolved in DMSO, positive controls or DMSO only was transferred to the assay plate by a Pintool station (Kalypsys, San Diego, CA). The transfer of compounds was followed by the addition of 1 uL of 0.5 nM (final concentration) agonist (R1881)/culture medium using a Flying Reagent Dispenser (FRD, Aurora Discovery, San Diego, CA). The plates were incubated at 37C and 0% CO2 for 16 hr. For cytotoxicity assay, 1 uL of CellTiter-Fluor reagent (Promega Corporation, Madison, WI) was added to each well using the FRD and after 30 min incubation at 37C and 0% CO2, The fluorescence intensity was measured using ViewLux plate reader (PerkinElmer, Shelton, CT).
# On the % scale 0 is the no-effect control and ±100 the full control effect.
row,SMILES,"viability change, negative = cytotoxic"
1,CC(C)COC(=O)c1ccc(O)cc1,-5.26%
2,COC(=O)CC(C(C)=O)C(=O)OC (stereo not given),-0.9%
3,CC(=O)N[C@@H](Cc1ccc(O)cc1)C(=O)O,-0.518% [at 42.5 µM]
4,CCCCOCCOC(=O)c1cccnc1,-3.65% [at 42.5 µM]
5,O=CNNC=O,-2.21%
6,CNC1CCCN(c2c(F)cc3c(=O)c(C(=O)O)cn(C4CC4)c3c2OC)C1 (stereo not given),-0.9% [at 42.5 µM]
7,BrC(Br)C(Br)Br,1.01%
8,CC[C@@H](CO)NCCN[C@@H](CC)CO,-0.922% [at 42.5 µM]
9,O=S(=O)(Cl)c1c(Cl)cccc1Cl,-1.3%
10,COc1cc(C(C)=O)ccc1OCCCN1CCC(c2noc3cc(F)ccc23)CC1,-5.64% [at 42.5 µM]
11,CCCCCCC(CO)CCCC (stereo not given),-0.0651%
12,COC(=O)Nc1nc2ccc(C(=O)C3CC3)cc2[nH]1,-11.1% [at 42.5 µM]
13,CC1CCC(C(C)CS)CC1S (stereo not given),6.88%
14,COC(=O)c1sccc1S(N)(=O)=O,1.25%
15,CCC(CO)(CO)[N+](=O)[O-],-0.0126%
16,CC(C)(C)C1(CCc2ccc(Cl)cc2)CO1 (stereo not given),6.47%
17,CCC(CO)(CO)CO,5.03%
18,CCCc1nc2c(C)cc(-c3nc4ccccc4n3C)cc2n1Cc1ccc(-c2ccccc2C(=O)O)cc1,-4.01% [at 42.5 µM]
19,Nc1nc(-c2ccc([N+](=O)[O-])cc2)cs1,-5.96%
20,O=C1OC[C@H](Cc2cccc(O)c2)[C@H]1Cc1cccc(O)c1,-0.459% [at 42.5 µM]

row,SMILES,"viability change, negative = cytotoxic"
1,CC(C)CC(O)CC(C)C,-0.396%
2,CCCCC[C@H](O)/C=C/[C@H]1[C@H](O)CC(=O)[C@@H]1C/C=C\CCCC(=O)O,-6.51% [at 42.5 µM]
3,CCCCCCCC/C=C/C(=O)O,4.55% [at 42.5 µM]
4,O=C(O)CCCc1c[nH]c2ccccc12,0.453%
5,CC(C)(C)CCCCCCOC(=O)c1ccccc1C(=O)OCCCCCCC(C)(C)C,-4.81%
6,CC(CO)(CO)C(=O)O,-1.78%
7,CC(C)N(C)C,-0.364%
8,CN=C(N)NC(=O)Nc1c(C)cccc1C,-1.46% [at 42.5 µM]
9,CC1=C2[C@@H]([C@H](C)CC[C@H]2/C=C(\C)C(=O)O)[C@H](O)C1,-0.73%
10,O=C(O)CO,0.715%
11,Cc1cc(CCCOc2c(C)cc(-c3noc(C(F)(F)F)n3)cc2C)on1,3.34% [at 42.5 µM]
12,CCN(CC)C(=O)N1CCN(C)CC1,0.999% [at 42.5 µM]
13,CNS(=O)(=O)c1cc(C(=O)N2CCC(CCN3C4CCC3CC(n3c(C)nc5ccccc53)C4)(c3cccc(F)c3)CC2)c(Cl)cc1F (stereo not given),-9.25%
14,NC(=O)CCCCC(N)=O,0.423%
15,CCCCCCC(O)CCCCCCCCCCC(=O)OC (stereo not given),6.84%
16,CCc1ccc(C)cc1,0.66%
17,CC(C)C1CCC(C(=O)N[C@H](Cc2ccccc2)C(=O)O)CC1 (stereo not given in full),0.304% [at 42.5 µM]
18,O=P(O)(O)Oc1ccccc1,1.67%
19,Cc1ccccc1S(N)(=O)=O,-2.67%
20,CCCCCCCCCCCCCCCC(=O)OCC,0.263%
